Screening data as filed in PubChem.
This is a sample that favours compounds with a hit; in the whole collection about 1.9% have one here.
Menin-MLL FL inh = inhibitors of human menin-MLL interaction, wild-type MLL peptide; 290,000 tested, under 10 active; Fluorescence polarization, fluorescein-MLL peptide displacement from menin; FP activity change, % at 61.4 µM; active = well fitted curve in the direction sought with a large enough effect in the polarisation, not every such curve was filed as active; inconclusive = small, poorly fitted or top-dose-only effect, or effect the other way, or a change in a side signal; inactive = no such curve, though single readings can be large or run the other way; the % refers to the polarisation; also: % of control where 0% means no effect
Menin MLL FP TR = menin-MLL binding inhibition, Texas Red mutant peptide; O00255; Menin + Texas Red MLL mutant peptide, fluorescence polarization; Potency, µM (doses to about 61.6 µM), for the others: at the top dose FP activity change, negative = inhibition, hits mostly inhibitors; 270,000 compounds, 0.23% hits; active = well fitted inhibition curve with a large enough effect in the polarisation, with a control signal flat, not every such curve was filed as active; inconclusive = small, poorly fitted or top-dose-only effect, or effect the other way, or a change in a side signal; inactive = no such curve, though single readings can be large or run the other way; the % refers to the polarisation; also: potency is read from the fitted curve at half-maximal effect; % of control where 0% means no effect
Target sequence (O00255 whole entry, looked up): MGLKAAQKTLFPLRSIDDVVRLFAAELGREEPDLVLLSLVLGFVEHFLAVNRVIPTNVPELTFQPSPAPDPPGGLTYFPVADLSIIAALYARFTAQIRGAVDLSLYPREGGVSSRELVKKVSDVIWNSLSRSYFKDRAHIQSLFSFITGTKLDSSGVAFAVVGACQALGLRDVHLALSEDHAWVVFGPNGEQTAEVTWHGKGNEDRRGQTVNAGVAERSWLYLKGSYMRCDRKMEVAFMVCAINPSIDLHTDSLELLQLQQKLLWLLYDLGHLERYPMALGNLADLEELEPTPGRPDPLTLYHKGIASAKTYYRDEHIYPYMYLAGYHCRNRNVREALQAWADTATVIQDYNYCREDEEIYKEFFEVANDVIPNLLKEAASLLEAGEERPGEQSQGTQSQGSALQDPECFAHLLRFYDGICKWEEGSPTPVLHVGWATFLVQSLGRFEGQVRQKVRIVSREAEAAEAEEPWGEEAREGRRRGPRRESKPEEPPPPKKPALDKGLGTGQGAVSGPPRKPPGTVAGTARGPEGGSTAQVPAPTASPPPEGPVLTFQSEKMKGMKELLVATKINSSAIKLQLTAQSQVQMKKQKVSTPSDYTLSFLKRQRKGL
PINK1 modulator = modulators of PINK1 expression. PINK1 immunofluorescence, high-content cytometry, 24 h. Potency, µM (doses to about 76.6 µM), for the others: at the highest dose activation (PINK1 increase), actives largely listed as activators. 410,000 compounds, 0.2% hits. AID 624263; active = well fitted activation curve with a large enough effect; inconclusive = small, poorly fitted or top-dose-only effect; cell line not stated here; also: potency is read from the fitted curve at half-maximal effect; % of control where 0% means no effect; nearly all actives have a fitted effect of over 65% in size
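Compound titrations (5 concentrations, 24 h) on a stable cell line; DMSO and CCCP controls. Endpoint: fixed-cell PINK1 immunofluorescence with mitochondrial, cell and nuclear markers, scanned by microplate cytometer.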
ClpP mod = qHTS Assay for Activators of ClpP; ATP-dependent Clp protease proteolytic subunit (Bacillus subtilis (strain 168)), P80244; purified B. subtilis ClpP, FRET peptide cleavage, 20 min; Potency, µM (highest dose often 57.5 µM), for the others: top-dose activity change, negative = active; 340,000 compounds, 1.9% hits; AID 651965, 2013; active = well fitted falling curve with a large enough effect; inconclusive = small, poorly fitted or top-dose-only effect; inactive = no such curve, though single readings can be large or run the other way; also: potency is read from the fitted curve at half-maximal effect; the source files actives as falling curves though it sought activators and does not explain the sign; nearly all actives have a fitted effect of over 65% in size
Target sequence (P80244 whole entry, looked up): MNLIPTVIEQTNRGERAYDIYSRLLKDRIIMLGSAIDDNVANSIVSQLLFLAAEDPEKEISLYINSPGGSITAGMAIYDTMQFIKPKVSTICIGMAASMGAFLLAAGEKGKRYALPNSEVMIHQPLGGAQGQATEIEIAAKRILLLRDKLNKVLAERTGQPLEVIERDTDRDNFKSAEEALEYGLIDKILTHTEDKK
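Buffer: 100 mM Tris/HCl pH8, 100 mM KCl, 0.05% low protease BSA, 2.5% glycerol, 0.01% Tween-20. ClpP 10 microg/mL final; 20 min RT; delta FRET normalized to ADEP and DMSO controls.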
MLL CXXC-DNA inh = blocks binding of human MLL CXXC domain to DNA | Q03164 | MLL-CXXC / FITC-HOXA9 DNA fluorescence polarization | Potency, µM (titrated, usually from 115 µM), without a hit: at the highest dose activity change, negative = inhibition, hits mostly inhibitors | 290,000 compounds, 0.037% hits | AID 2662; active = well fitted inhibition curve with a large enough effect in the polarisation, with a control signal flat, not every such curve was filed as active; inconclusive = small, poorly fitted or top-dose-only effect, or effect the other way, or a change in a side signal; inactive = no such curve, though single readings can be large or run the other way; the % refers to the polarisation; also: potency is read from the fitted curve at half-maximal effect
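Steps: dispense CXXC domain solution (7 uM) → pin compounds or unlabeled HOX-A9 DNA control → 5 min ambient → add FLSN-HOX-A9 solution (50 nM) → spin → 30 min ambient → fluorescence polarization. Tris pH 7.5/NaCl/DTT/BSA buffer.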
Epigenetic reg = epigenetic control regulation, reporter derepression | murine LDR cells, GFP reporter derepression, 30 h | Potency, µM (series often up to 53.9 µM), inactives show top-dose GFP activation, hits mostly activators | 280,000 compounds, 0.2% hits; active = well fitted activation curve with a large enough effect; inconclusive = small, poorly fitted or top-dose-only effect; also: potency is read from the fitted curve at half-maximal effect; % of control where 0% means no effect; nearly all actives have a fitted effect of over 60% in size
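Murine LDR cells carrying a silenced, genomically integrated CMV-driven GFP reporter were exposed to compound for 30 hours at 37 C. After PBS washes, GFP-positive cells (20–120 um objects) were counted by laser-scanning microplate cytometry.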
Numbers without * were called inactive; ? = inconclusive; . = no result shown; [ ] = dose if it differs, or a comment.

SMILES | Menin-MLL FL inh | Menin MLL FP TR | PINK1 modulator | ClpP mod | MLL CXXC-DNA inh | Epigenetic reg
COc1ccc(/C=C/C(=O)NCc2cn(C)nc2C)cc1COc1ccc(Cl)cc1Br | 2 | 12% | ? | 14µM* | ? | -1%
NS(=O)(=O)c1ccc(S(=O)(=O)N2CCN(c3nc(-c4ccccc4)nc4ccccc34)CC2)cc1 | . | . | 2% | -27% | . | .
CC[C@H](C)[C@H](NC(=O)[C@H](C)NC(=O)CNC(=O)[C@H](CCCN=C(N)N)NC(=O)[C@H](C)NC(=O)[C@H](CC(C)C)NC(=O)[C@H](CCC(=O)O)NC(=O)[C@H](CC(C)C)NC(=O)[C@H](C)NC(=O)[C@@H](N)CCC(=O)O)C(=O)N[C@@H](Cc1ccccc1)C(=O)N[C@@H](CCC(N)=O)C(=O)N[C@@H](C)C(=O)O | 0 | -19% | . | . | . | .
COc1cc(/C=N/Nc2nc(Nc3ccc(C)cc3)nc(-n3nc(C)cc3C)n2)cc(OC)c1OC | 5 | 16% | 12%[38.3 µM] | 28µM* | 6% | 1%
COc1ccc2nc3c(c([Si](C)(C)C(C)(C)C)c2c1)Cn1c-3cccc1=O | 1 | 14% | . | . | . | 9%
CC(C)CN(CC(C)C)c1ccc(/C=C/c2ccnc3ccccc23)cc1 | . | . | 7% | 0% | . | .
CCOC(=O)N1CCN(Cc2ccc3c(c2)CN(C(=O)c2sc(C)nc2C)CCO3)CC1 | . | . | 0% | . | . | .
CCCCN(CCCNC(=O)c1cc(Nc2cccc(SC)c2)nc2ccccc12)Cc1ccccc1 | . | . | 6% | ? | . | 35µM*
Cc1ccccc1NC(=O)c1cc(-c2ccco2)nc2ccccc12 | . | . | 2% | . | . | .
O=C(OCc1ccccc1)N1CCN(/[N+]([O-])=N/Oc2ccc([N+](=O)[O-])cc2[N+](=O)[O-])CC1 | . | . | 1% | . | . | .
O=C(N/N=C\c1cn(-c2ccccc2)nc1-c1ccccc1)c1ccc2c(c1)OCO2 | 8 | 25µM* | 7% | -21% | 27% | -1%
CC(=O)OC[C@H]1O[C@@H](Sc2cccc3cccnc23)[C@H](OC(C)=O)[C@@H](OC(C)=O)[C@H]1OC(C)=O | 2 | 1% | 0% | 4µM* | 17% | 16%
Cc1cnc(-c2nnc(N(C)C(=O)C3CCOC3)s2)cn1 (configuration not stated) | 3 | 2% | -1% | 28µM* | 2% | 2%
Cc1ccc(CNC(=O)C(c2ccccc2)c2ccccc2)cc1 | -2 | ? | 8% | . | 6% | .
CCOC(=O)c1[nH]c2ccc(C)cc2c1NC(=O)CN1CCCCC1 | 0 | 0% | 1% | 32µM* | -2% | 1%
CCN1CCc2c(sc3c2c(NCc2ccco2)nc2nnnn23)C1 | ? | -11% | 1% | 13µM* | 4% | -1%
Cc1[nH]n(-c2ccccc2)c(=O)c1C=Nc1ccc2[nH]c(=O)[nH]c2c1 | ? | -15% | 35µM* | -3% | -20% | ?
c1ccc(Cc2nnc3n2CCN(Cc2cnc(-c4ccccc4)s2)CC3)cc1 | . | . | 0% | . | . | .
CCC1(CC)C(=O)C(C)(C)C(=O)OC1c1cccs1 (configuration not stated) | -3 | -3% | 4% | 28µM* | -1% | -1%
COc1cc(CNC(=O)c2cnn(-c3ncc4c(n3)-c3ccccc3CC4)c2C)cc(OC)c1OC | . | . | 0% | . | . | .
Cc1ccc(Cn2c(/C=C/c3ccco3)nc3ccccc32)cc1 | 19 | ? | 26% | 28µM* | 2% | ?
Cc1cccc(C(=O)Nc2ccc3nc(SCC(=O)N4CCCC4)sc3c2)c1 | . | . | 0% | -9% | . | -1%
CC1=CC2=C(OC1N(C)C)c1cccc3cccc(c13)C2=O (configuration not stated) | ? | 28µM* | 0% | -1% | -7% | ?
COCCN(C)C(=O)c1cnn(-c2nccc(-c3cc(OC)ccc3OC)n2)c1C | . | . | 0% | . | . | .
Clc1ccc(Oc2ncnc3oc(-c4ccccc4)cc23)cc1 | -2 | 10µM* | 13% | -18% | 7% | 1%
SMILES | Menin-MLL FL inh | Menin MLL FP TR | PINK1 modulator | ClpP mod | MLL CXXC-DNA inh | Epigenetic reg
COc1ccc(/C=C/c2ccc3ccccc3n2)cc1OC | . | . | 2% | 4% | . | .
C=CCc1c(C)nc2c(C(=O)O)cnn2c1C | 2 | 0% | 5%[38.3 µM] | 32µM* | 9% | -1%
Cc1ccc(NC(=O)NC(=O)N(C(C)C)S(C)(=O)=O)nc1 | 1 | -19% | 0% | 35µM* | 9% | 1%
CCCCc1[nH]c(=O)c(C#N)c2c1CSC(C)(C)C2 | -15 | -11% | 1%[38.3 µM] | ? | -4% | -5%
CCOC(=O)C1=C[C@@H](C2CCCC2)N(S(=O)(=O)c2ccc([N+](=O)[O-])cc2)[C@H]1c1ccccc1 | . | . | 0% | -1% | . | .
CCCCN1C(=O)/C(=C/C=C2\N(C)c3ccccc3C2(C)C)SC1=S | ? | ? | . | . | ? | 2.5µM*
Cc1nn(Cc2ccccc2)c(C)c1NC(=O)CCCn1nc(C)c([N+](=O)[O-])c1C | 9 | 11% | 0% | 28µM* | -4% | 0%
COc1ccc(CNc2oc(-c3ccc(COc4ccc(Cl)cc4)o3)nc2C#N)cc1 | . | . | 10% | 13µM* | . | 4%
CCN(C(=O)COC(=O)c1ccc(OCc2c(C)noc2C)cc1)c1ccccc1 | 1 | . | 2% | 25µM* | -6% | -1%
Cc1[nH]c2ccccc2c1/C=C/c1c(C)[nH]c2ccccc12 | . | . | 4% | 17% | . | .
O=C(NCCCCc1ccccc1)c1nn(-c2ccccc2)nc1CO | . | . | -2% | ? | . | -3%
Cc1cc2ncn(C(=O)c3cc(-c4ccccc4)nc4ccccc34)c2cc1C | 2 | -7% | 2% | 14µM* | 0% | -2%
O=C(CSc1ccccc1F)NCCN1C(=O)CSC1=O | . | . | 1% | 1% | . | .
Cc1cc(C)nc(NC(=NCc2ccc3c(c2)OCO3)NC(=O)Nc2ccccc2)n1 | 0 | -3% | 14µM* | -14% | -5% | 4%
Clc1ccc2[nH]c(-c3ccccc3)cc2c1 | 2 | ? | 6% | 28µM* | -21% | 0%
CCN1C(=O)c2cccc3c(S(=O)(=O)N(C(=O)c4cccnc4)c4ccc(OC)cc4)ccc1c23 | -1 | 11% | 0% | 35µM* | 109% | 0%
CCOC(=O)c1cc(OC(=O)c2ccc(OC)c(OC)c2)n(-c2ccccc2)n1 | . | . | -2% | -3% | . | 8%
Nc1cccc(-c2nc3ccc(N)cc3s2)c1 | 1 | . | 1% | 14µM* | -2% | -2%
CCCCN(C(=O)C1CC(=O)N(Cc2ccc(C)cc2)C1)c1c(N)n(CCCC)c(=O)[nH]c1=O (configuration not stated) | . | . | 0% | 22µM* | . | .
Cc1ccccc1C1(CC(=O)N2CCOCC2)CC(=O)N(Cc2cccnc2)C1=O (configuration not stated) | . | . | -1% | . | . | .
Cc1c(C)n(Cc2ccc(F)cc2)c2ccc(C(=O)Nc3ccc(Cl)cc3)cc12 | . | . | 6% | 32µM* | . | 0%
